# PubChem BioAssay (Tox21)
# Results filed as inconclusive are left out. A call without a number means that no potency is given here. Calls of active or inactive are those of the source. Calls come from the whole dose curve; as a rule, active = well fitted inhibition curve with a large enough effect in the signal ratio in the repeat runs (not every such curve was filed as active); inconclusive = weak or mixed curves, or effect the other way; inactive = no such curve, though single readings can be large or run the other way; the % refers to the signal ratio.
# Molecular target: Peroxisome proliferator-activated receptor delta (Homo sapiens) (UniProt Q03181)
# Sequence (Q03181 whole entry, looked up): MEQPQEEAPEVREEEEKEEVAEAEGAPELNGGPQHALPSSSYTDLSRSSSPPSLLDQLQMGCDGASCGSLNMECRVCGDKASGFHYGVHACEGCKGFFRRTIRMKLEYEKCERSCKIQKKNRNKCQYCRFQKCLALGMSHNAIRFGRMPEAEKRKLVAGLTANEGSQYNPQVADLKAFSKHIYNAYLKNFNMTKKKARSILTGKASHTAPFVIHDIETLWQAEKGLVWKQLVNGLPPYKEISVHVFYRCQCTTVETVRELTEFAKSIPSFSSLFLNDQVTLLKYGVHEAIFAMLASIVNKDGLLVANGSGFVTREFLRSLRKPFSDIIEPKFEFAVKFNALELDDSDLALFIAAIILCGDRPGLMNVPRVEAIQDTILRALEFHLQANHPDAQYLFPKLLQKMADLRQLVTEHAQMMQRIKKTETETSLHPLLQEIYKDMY
# Assay: qHTS assay to identify small molecule antagonists of the peroxisome proliferator-activated receptor delta (PPARd) signaling pathway (AID 743215);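 note: cells stimulated with agonist L165041 at 300 nM final during compound exposure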
# Conditions: HEK293H PPARd-UAS-bla, beta-lactamase FRET ratio, antagonist, 17 h; series mostly up to 62 µM
# Description: U.S. Tox21 Program National Center for Advancing Translational Sciences [NCATS] NIH Chemical Genomics Center [NCGC] U.S. Environmental Protection Agency [EPA] National Institutes of Environmental Health Sciences [NIEHS] National Toxicology Program [NTP] U.S. Food and Drug Administration [FDA] Tox21 Assay Overview: The peroxisome proliferator-activated receptors (PPARs) are lipid-activated transcription factors of the nuclear receptor superfamily with three distinct subtypes namely PPAR alpha, PPAR delta (PPARd) and PPAR gamma. All these subtypes heterodimerizes with Retinoid X receptor (RXR) and have different physiological functions. […] To identify the compounds that inhibit PPAR-delta signaling, GeneBLAzer PPAR delta UAS-bla HEK293H cell line (Invitrogen, Carlsbad, CA, USA) containing a beta-lactamase reporter gene under the control of an Upstream Activator Sequence (UAS) was used to screen the Tox21 compound library.
# Tox21 Assay Protocol Summary: PPARd-bla cells were dispensed at 3000 cells/5uL/well in 1536-well black wall/clear bottom plates using a Multidrop Combi (Thermo Fisher Scientific, Waltham, MA) dispenser. After the assay plates were incubated at 37 C and 5% CO2 for 5 h, 23 nL of compounds dissolved in DMSO, positive controls or DMSO only was transferred to the assay plate by a Pintool station (Kalypsys, San Diego, CA), followed by addition of 1ul L165041 (300 nM, final concentration in the wells). The assay plates were incubated at 37 C for 17 h, and then 1 uL of LiveBLAzerTM B/G FRET substrate was added using a Bioraptr Flying Reagent Dispenser (FRD) workstation (Beckman Coulter, Indianapolis, IN, USA). The assay plates were incubated at room temperature for 2 h and fluorescence intensity was measured by an Envision plate reader (PerkinElmer, Shelton, CT).
# Potency is the fitted concentration of half-maximal effect.
row,SMILES,Potency
1,Clc1ccccc1-c1ccccc1Cl,inactive
2,c1ccc2c(c1)Sc1ccccc1N2CC1CN2CCC1CC2 (stereo not given),11.9 µM (active)
3,O=C1C(I)=CC(=C(c2cc(I)c(O)c(I)c2)c2ccccc2C(=O)O)C=C1I,inactive
4,C=CC(=O)OCCCC,inactive
5,Cc1cccc([N+](=O)[O-])c1C,inactive
6,CCCCC(CC)COC(=O)CCCCC(=O)OCC(CC)CCCC (stereo not given),inactive
7,ClC1=C(Cl)[C@]2(Cl)[C@@H]3[C@@H](Cl)[C@H]4O[C@H]4[C@@H]3C1(Cl)C2(Cl)Cl,inactive
8,CC1COC(Cn2cncn2)(c2ccc(Oc3ccc(Cl)cc3)cc2Cl)O1 (stereo not given),49 µM (active)
9,Fc1c(F)c(F)c(Br)c(F)c1F,inactive
10,Cc1ccccc1N=O,inactive
